Bioassay records deposited in PubChem by National Center for Advancing Translational Sciences (NCATS).
HTT cytoprotect = Huntington cell model cytoprotection by ATP luminescence; AID 1471; Potency, µM (highest dose often 56.4 µM), for the others: cytoprotection (ATP increase), actives largely listed as activators; PC12 HTT-Q103 induced, cytoprotection, ATP luminescence, 40 h; 230,000 tested, 0.14% active; note: % of control where 0% means no effect; nearly all actives have a fitted effect of over 45% in size
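PC12 cells stably carrying ecdysone-inducible Htt exon 1 (Q103)–GFP were induced with 100 nM tebufenozide (final) alongside library compounds in a dose series. Cytoprotection was scored as retained ATP by ATPlite luminescence.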
HTT aggregate = inhibitors of mutant huntingtin aggregate formation in PC12 cells; 220,000 tested, 1.1% active; PC12 HttQ103-GFP aggregates, Acumen cytometry, 40 h; AID 1688; Potency, µM (series often up to 46.1 µM), for the others: at the highest dose activity change, negative = inhibition, usual class: inhibitors; note: % is set by controls: 0 for no effect and ±100 for the full control effect; nearly all actives have a fitted effect of over 60% in size
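Quantitative HTS on tebufenozide-induced (100 nM) PC12 cells stably expressing polyQ103 Huntingtin exon 1–GFP. Reduction of bright GFP aggregates, detected by laser scanning cytometry after lysis, identified actives across the titration.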
TSG101-PTAP inh = blocks PTAP/TSG101 interaction to inhibit HIV-1 budding. Potency, µM (highest dose often 115 µM), without a hit: top-dose activity change, negative = inhibition, hits mostly inhibitors. AID 493005. Fluorescence polarization, FITC-PTAP peptide / Tsg101 binding. 340,000 tested, under 10 active; active = well fitted inhibition curve with a large enough effect in the main read-out, with a control signal flat, not every such curve was filed as active; inconclusive = small, poorly fitted or top-dose-only effect, or effect the other way, or a change in a side signal; inactive = no such curve, though single readings can be large or run the other way; note: % of control where 0% means no effect
Target sequence (Q99816 whole entry, looked up): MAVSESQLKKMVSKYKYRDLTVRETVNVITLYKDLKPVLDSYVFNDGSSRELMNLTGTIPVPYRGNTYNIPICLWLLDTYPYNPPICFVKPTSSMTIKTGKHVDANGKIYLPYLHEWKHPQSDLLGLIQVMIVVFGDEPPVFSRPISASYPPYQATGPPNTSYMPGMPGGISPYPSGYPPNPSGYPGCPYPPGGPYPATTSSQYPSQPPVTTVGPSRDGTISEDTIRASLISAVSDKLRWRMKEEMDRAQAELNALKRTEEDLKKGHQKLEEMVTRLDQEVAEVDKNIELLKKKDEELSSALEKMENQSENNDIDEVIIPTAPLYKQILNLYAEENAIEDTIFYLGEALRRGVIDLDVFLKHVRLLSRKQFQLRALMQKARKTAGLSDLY
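Fluorescence anisotropy tracks displacement of a FITC-tagged PTAP peptide (50 nM) from the Tsg101 binding domain (10 uM), following a 20 min room-temperature incubation at pH 7.5.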
Epigenetic reg = derepresses silenced GFP reporter in murine cells | Potency, µM (series often up to 53.9 µM), for the others: at the top dose GFP activation, most hits filed as activators | 280,000 tested, 0.2% active | AID 1865 | murine LDR cells, GFP reporter derepression, 30 h; note: % of control where 0% means no effect; nearly all actives have a fitted effect of over 60% in size
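In this reporter-derepression format, murine cells bearing a silenced integrated CMV-GFP locus incubate with test compound (30 h, 37 C), then are washed and imaged; fluorescent objects of 20–120 um count as induced cells.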
PINK1 expr mod = PINK1 expression modulation. PINK1 immunofluorescence, high-content cytometry, 24 h. Potency, µM (doses to about 76.6 µM), without a hit: at the top dose activation (PINK1 increase), usual class: activators. 410,000 tested, 0.2% active; active = well fitted activation curve with a large enough effect; inconclusive = small, poorly fitted or top-dose-only effect; cell line not stated here; note: % of control where 0% means no effect; nearly all actives have a fitted effect of over 65% in size
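Stable cell line treated 24 h with compounds at 5 concentrations (CCCP controls), then fixed and immunostained for PINK1 plus nuclear and cell stains; PINK1 immunofluorescence quantified by laser-scanning microplate cytometry.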
Anesthetic bind = candidate novel general anesthetic via apoferritin binding; Potency, µM (series often up to 77.5 µM), without a hit: top-dose activity change, negative = displacement, actives largely listed as inhibitors; AID 485281; P02791; apoferritin/1-aminoanthracene competitive binding, fluorescence; 350,000 tested, 0.074% active; note: % is set by controls: 0 for no effect and ±100 for the full control effect; nearly all actives have a fitted effect of over 20% in size
Target sequence (P02791 2-175 limits assumed): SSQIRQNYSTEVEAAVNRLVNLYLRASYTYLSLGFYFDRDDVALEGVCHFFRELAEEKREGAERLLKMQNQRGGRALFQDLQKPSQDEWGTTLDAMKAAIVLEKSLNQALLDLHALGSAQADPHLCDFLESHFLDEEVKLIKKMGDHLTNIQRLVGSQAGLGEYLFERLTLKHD
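10 uM apoferritin + 50% sat. 1-AMA, PBS; cpd 10 min RT; Ex380/Em535 endpoint; normalized to free probe vs complex; 4-param Hill fit; propofol titration as pos. ctrl.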
* = called active by the depositor; u = inconclusive; x = not tested or not shown; ! = repeats disagree; [ ] = another dose, or the depositor's remark. The full list was thinned out, with hits kept by preference. Unless noted, calls come from the whole dose curve; as a rule, active = well fitted curve in the direction sought with a large enough effect; inconclusive = small, poorly fitted or top-dose-only effect, or another doubt; inactive = no such curve, though single readings can be large; an effect the other way counts as inactive or inconclusive. Potency is the fitted concentration of half-maximal effect.

SMILES	HTT cytoprotect	HTT aggregate	TSG101-PTAP inh	Epigenetic reg	PINK1 expr mod	Anesthetic bind
CC(OC(=O)c1ccccc1Br)C(=O)Nc1nc(-c2cccc([N+](=O)[O-])c2)cs1 (centres undefined)	-2%[10 µM]	8%	-2%	0%	4%	5%
Nc1c(C(=O)Nc2cccc(Cl)c2Cl)sc2nc(-c3cccnc3)ccc12	24%[10 µM]	-8%	4%	6%	12%	3%
CN(C)c1ccc(/C=C2\C=Cc3ccccc32)cc1N	x	x	x	x	8%	x
CCOC(=O)N1CCN(Cc2ccc3c(c2)CN(C(=O)c2noc4c2CCCC4)CCO3)CC1	x	x	x	x	1%	x
CCC1CN(CCNC(=O)c2ccc3c(c2)OCO3)Cc2cc(OC)ccc2O1 (centres undefined)	x	x	x	x	0%	x
CCOC(=O)C1=C(CN2CCN(c3ccccc3F)CC2)NC(=O)NC1c1ccc(OC)cc1 (centres undefined)	x	x	x	-1%	9%	3%
NC1C(N)C(N)C1N (centres undefined)	x	x	x	x	2%	x
O=C(CCN1CCOCC1)Nc1cccc(Br)c1	-6%[0.074 µM]	-18%	-3%	0%	0%	-18%
COCC(=O)Nc1cc(C(=O)N[C@H]2CCCCNC2=O)c2c(c1)nc(-c1ccncc1)n2C	x	x	x	x	0%	x
COc1ccc(CN(C(=O)Cc2c[nH]c3ccccc23)C(C(=O)NC2CCCCC2)c2ccc(C)o2)cc1 (centres undefined)	-3%[10 µM]	u	-1%	-10%	x	-10%
CC1=CC(=C(c2ccc(N)cc2)c2ccc(N)cc2)C=CC1=N	-62%	7.9µM*	x	x	16µM*	x
Cc1nc2ccc(C(=O)OC(C)C(=O)c3c(C)[nH]c4ccccc34)cc2nc1C (centres undefined)	x	x	x	x	2%	x
CN(c1ccccc1)S(=O)(=O)c1ccc(NC(=O)c2ccc(-c3ccccc3)cc2)cc1	-37%	13µM*	x	0%	u	-16%
COc1cccc(OC)c1CN1CCC2(CCC(CNC(=O)c3ccn(C)n3)O2)CC1 (centres undefined)	x	x	x	x	0%	x
O=[N+]([O-])c1ccc(O)c(N=Cc2sc3ccccc3c2O)c1	x	7.9µM*	-1%	0%	4%	-14%
O=C(COc1ccccc1/C=C1\SC(=S)NC1=O)Nc1ccc(F)cc1	x	x	-3%	x	32µM*	x
CC(=C/c1ccccc1)/C=N/n1c(-c2ccncc2)n[nH]c1=S	-44%	2µM*	-4%	-1%	1%	-16%
COc1cccc(C2C3CN(C)CC=C3C(C#N)=C(N)C2(C#N)C#N)c1OC (centres undefined)	4%[10 µM]	27%	u	0%	35µM*	-7%
CN(c1cccc(NC(=O)c2ccc(C(C)(C)C)cc2)c1)S(C)(=O)=O	-164%	11µM*	-5%	-1%	0%	-12%
CN1CCN(c2nc3ccccc3nc2C(C#N)C(=O)OC2CCCCC2)CC1 (centres undefined)	-101%	13µM*	-4%	-1%	-2%	-17%
COc1ccccc1-c1ccnc(-n2ncc(C(=O)N(C)C(C)c3ccon3)c2C2CC2)n1 (centres undefined)	x	x	x	x	0%	x
CCNS(=O)(=O)c1ccc(NC(=S)NCc2ccco2)cc1	33%[10 µM]	-13%	-4%	-3%	-2%	-6%
COc1ccccc1NC(=S)N(Cc1ccc(C)cc1)Cc1ccccn1	-35%	25µM*	-2%	2%	0%	-18%
Oc1ccc(COCc2ccccc2)c2cccnc12	-94%	u	-2%	u	2%	u
Cc1ccc(C)c(S(=O)(=O)c2nnn3c2nc(Nc2ccc(F)c(Cl)c2)c2sccc23)c1	x	x	x	1%	0%	-3%
SMILES	HTT cytoprotect	HTT aggregate	TSG101-PTAP inh	Epigenetic reg	PINK1 expr mod	Anesthetic bind
CCOC(=O)c1cc(CC)sc1NC(=O)C1CC(=O)NN1Cc1ccccc1 (centres undefined)	0%[10 µM]	10µM*	-3%	-1%	-4%	u
C[C@@H](CN(C)C)CN1c2ccccc2CCc2ccccc21	-14%[40.3 µM]	0%[20.6 µM]	x	0%[16.9 µM]	x	0%[29.3 µM]
CN(C)c1ccc(N=Nc2ccccc2C(=O)OCC(=O)NCC2CCCCC2)cc1	5%[10 µM]	-1%	-1%	0%	1%	u
COc1ccc(S(=O)(=O)Nc2ccc(N3CCOCC3)cc2)cc1	x	x	-8%	x	1%	4%
Cc1ccc(NC(=O)c2ccccc2NS(=O)(=O)c2ccc(Cl)s2)cc1S(=O)(=O)N1CCOCC1	x	u	-2%	-1%	40µM*	-12%
COc1ccccc1/C=C/c1ccnc2ccccc12	x	x	x	x	1%	x
O=C(c1ccc(S(=O)(=O)Cc2cc(F)ccc2F)c([N+](=O)[O-])c1)N1CCCCC1	-7%[10 µM]	13µM*	-3%	0%	-4%	-6%
CCOC(=O)c1c(/N=C/N(C)C)sc(/C=N/Nc2ccccc2)c1-c1ccccc1Cl	27%[10 µM]	u	3%	-1%	1%	-14%
O=C(NNC(=S)NC(=O)C12CC3CC(CC(C3)C1)C2)c1ccncc1	3%[10 µM]	3.2µM*	-3%	-3%	6%[38.3 µM]	-4%
COc1cc(NCCCCCCCN)c2ncccc2c1	-91%[10 µM]	1.8µM*	-5%	-4%	6%	-14%
COc1ccc(C(=O)NCc2ccc3c(c2)OCO3)cc1	15%[10 µM]	9%	0%	0%	-1%	-12%
O=C(Cn1cnc2ccccc21)Nc1ccc(SC(F)F)cc1	5%[10 µM]	u	-9%	-1%	1%	-22%
O=C(Nc1cccc(Cl)c1Cl)c1ccc(-c2ccccc2)cc1	-27%	10%	-6%	0%	11µM*	-18%
Cc1nnc(NC(=O)Nc2cccc(Cl)c2)s1	-1%[10 µM]	u	-1%	-1%	10%	-8%
CC(=O)Nc1sc2c(c1-c1nc3ccccc3s1)CCN(C(C)C)C2	-87%[10 µM]	u	-7%	4µM*	-2%	2%
CCOC(=O)c1nn(-c2ccc(Cl)cc2Cl)c(=N)c(C#N)c1C	-11%[10 µM]	-31%[9.22 µM]	x	11µM*	x	-13%
Cc1ccc(NC(=O)Cn2nc(-c3ccccc3Cl)ccc2=O)c(Br)c1	-23%	-1%	1%	2%	0%	10µM*
CC(C)COC(=O)NCCOC(=O)Nc1cccc(Cl)c1	-13%[10 µM]	10µM*	-3%	0%	-1%	1%
O=C(CCCn1c(=O)c2ccccc2n(Cc2ccccc2)c1=O)NCc1ccco1	11%	14%[9.22 µM]	-4%	4%	2%	-1%
CCCN1C(=O)c2ccccc2NC1c1ccc(OC)c(COc2cccc(OC)c2)c1 (centres undefined)	x	x	x	x	0%	x
CCCCCCCCCCCCCCCC(=O)NCCc1ccc(O)c(O)c1	-23%	x	x	u	x	-7%
